Assay outcomes: PubChem, several laboratories
PABP FP inh: PABP-poly(A) binding inhibition; PABP-poly(A) RNA binding, fluorescence polarization; 290,000 compounds, 1% hits; AID 2014; inhibition, % at 35 µM; P11940;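 also: calls also rest on retests at 20 µM and on dose response follow-up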
MLLE-PAM2 inh: inhibitors of microRNA-mediated deadenylation, human PABP1 MLLE binding; 360,000 compounds, 0.36% hits; inhibition, % at 20 µM; P11940; GST-MLLE / FITC-PAM2 fluorescence polarization; in the data active = inhibition above about 35%, passing the limit was not always enough;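 also: plate controls were DMSO wells with GST-MLLE for no effect and wells lacking GST-MLLE protein for full effect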
eIF4H inh: inhibitors of RNA binding by human eIF4H; Q15056; eIF4H fluorescence polarization binding assay; inhibition, % at 35 µM; 290,000 compounds, 0.94% hits; AID 2012;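 also: calls also rest on retests at 20 µM and on dose response follow-up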
GRK2 inh: inhibitors of human GRK2 displacing RNA aptamer | 330,000 compounds, 0.59% hits | inhibition of aptamer binding, % at 10 µM | P25098 | bead flow cytometry, FAM-aptamer displacement from GRK2;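 active = inhibition of aptamer binding above 40%, roughly 3 SD of noise, on plates passing a quality check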;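 also: median bead fluorescence of bound FAM aptamer so fluorescent compounds give negative values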
PERK inhibitor: human PERK inhibition, primary cell-based screen; 220,000 compounds, 0.17% hits; Q9NZJ5; inhibition, % at 5.6 µM; CHO PERK-DD fusion, SEAP luminescence translation reporter;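 active = inhibition above the mean inhibition of all tested compounds plus 3 SD, set separately per screening campaign, cut at about 2.9% in these data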;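 also: PERK kinase domain activated by AP20187 dimerizer at 100 nM; 0% = DMSO with dimerizer and 100% = rapamycin at 8.4 µM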
The depositor's hits bear a star; ? = inconclusive; / = no result given; + = active, no number; ! = not active in a repeat. Rows were chosen to be rich in hits. Some 1.9% of all compounds tested hit in one or more screens of this group. Unless noted, no rule for the calls is given here.

SMILES	PABP FP inh	MLLE-PAM2 inh	eIF4H inh	GRK2 inh	PERK inhibitor
CCn1c(CCc2ccccc2)nc2ccccc21	9.5	5.9	-1.7	0.0	/
O=C(Nc1cccc(Cl)c1N1CCOCC1)c1cc([N+](=O)[O-])ccc1N1CCOCC1	-1.5	-19.3	-4.7	0.0	/
Cc1ccc(N=Cc2ccc(O)cc2O)cc1F	66.9*	-0.3	53.5*	0.0	-0.5
CC1=Nc2ccc(C)cc2/C1=C/c1c(N)n2oc(C)cc2nc1=O	54.2*!	-44.0	?	0.0	-1.9
O=[N+]([O-])c1cccc(C(=Nc2cccc(Cl)c2)NO)c1	13.8*	2.6	70.3*	0.0	0.2
CCN(CC)CCCNC(=O)c1cc(Cl)c(NC(=O)C2=C(C)OCCS2)cc1OC	55.2*	-11.6	92.6*	0.0	/
Cn1c(N)c(C(=O)CSc2nc(C3CC3)n(-c3ccccc3)n2)c(=O)n(C)c1=O	/	-5.2	/	3.0	/
N#Cc1c2c(c(NCCCN3CCOCC3)n3c1nc1ccccc13)CCC2	70.2*	-4.4	93.1*	0.0	-1.5
O=C(Cc1c(F)cccc1Cl)Nc1ccc(S(=O)(=O)NCC2CCCO2)cc1 (stereo not given)	-1.5	13.7	-6.1	6.0	-0.2
COc1ccc(-c2nnc(CSc3ncnc4sc5c(c34)CCC5)o2)cc1OC	6.7*	5.5	53.2*	/	/
COc1ccc(N2CCN(C3CCCN(Cc4ccc(F)cc4Cl)C3)CC2)cc1 (stereo not given)	-3.8	-12.8	-7.4	0.0	/
Cc1cc(-c2ccc(Br)cc2)n2nc(C)cc2n1	/	2.0	/	/	/
CC(C)=C(NC(=O)c1ccccc1Br)C(=O)NCCc1nc2ccccc2[nH]1	+	-14.1	112.0*	12.0	0.4
C(=NOCCc1ccccc1)c1ccccn1	/	-9.5	/	/	/
Clc1ccc(C2Nc3cccc4cccc(c34)N2)c(Cl)c1	/	29.2	/	/	/
O=S(=O)(c1ccccc1C(F)(F)F)N1CCN(CC(O)COc2ccccc2F)CC1 (stereo not given)	5.8	-4.0	-1.9	2.0	/
CN(C(=O)CN1C(=O)/C(=C/c2ccccc2Cl)SC1=S)C1CCS(=O)(=O)C1 (stereo not given)	10.3	40.9*	-4.5	1.0	/
Cc1nc(N)sc1-c1csc(Nc2cccc(C(=O)O)c2)n1	52.6*	-27.7	85.1*	1.0	/
CC1(C(O)(C#CC[N+]2(C)CCCCC2)c2ccccc2)CCCC1 (stereo not given)	70.0*	-123.1	6.9	1.0	0.6
COc1ccc(C2CC(c3c(O)cc(C)oc3=O)=NCCS2)c(OC)c1 (stereo not given)	76.5*	-29.9	73.8*	3.0	-0.2
COc1ccccc1NS(=O)(=O)c1cc(NC(=O)Nc2cccc(C)c2)ccc1N1CCCCC1	-0.5	38.1*	6.5	0.0	-0.2
O=C(COC(=O)c1cccs1)Nc1cccc(S(=O)(=O)N2CCOCC2)c1	4.3	10.9	-9.2	0.0	0.9
O=C(COC(=O)c1ccc(=O)[nH]c1)Nc1cccc(S(=O)(=O)N2CCOCC2)c1	-3.6	-2.8	-11.1	19.0	2.9*
CCN1C(=O)/C(=C/c2ccc(OC)c(OC)c2)N=C1SCC(=O)NCc1ccco1	-3.2	37.8*	12.5	0.0	0.4
CC(=O)Nc1nc2n(n1)C(c1ccccc1)C=C(c1ccccc1)N2 (stereo not given)	39.3	58.7*	18.1	0.0	-0.6
SMILES	PABP FP inh	MLLE-PAM2 inh	eIF4H inh	GRK2 inh	PERK inhibitor
CC(=O)c1cccc(NC(=O)CSc2nnc(C(C)N(C)C)n2Cc2ccccc2)c1 (stereo not given)	-9.6	-16.4	-8.3	0.0	/
O=C(COCc1ccccc1)N[C@@H]1c2ccccc2CC[C@H]1OCc1ccccc1	/	0.9	/	4.0	/
Cc1c(O)nc(SCC(=O)Nc2ccc3c4c(cccc24)CC3)n(-c2ccc(F)cc2)c1=O	-1.0	40.0*	39.2	2.0	-0.1
Cc1ccc(S(=O)(=O)SCCCSS(=O)(=O)c2ccc(C)cc2)cc1	/	-126.2	/	/	/
CCC(OC(=O)CC1Sc2ccccc2NC1=O)C(=O)NCC1CCCO1 (stereo not given)	5.3	40.0*	0.8	0.0	-0.7
Cc1ccc(-c2nc3c(c(=O)[nH]c(=O)n3Cc3ccccc3)n2C)o1	+	2.8	88.5*	/	0.5
CCOC(=O)Cc1cc(=O)n2[nH]c(-c3ccc(Cl)cc3)cc2n1	6.0	5.4	18.9	0.0	0.3
O=C(O)c1cn[nH]c1-c1cccc([N+](=O)[O-])c1	-11.9	10.1	98.5*	0.0	0.8
CC1CCCN(Cc2c(O)ccc3c2O/C(=C\c2ccco2)C3=O)C1 (stereo not given)	5.8*	68.2	85.1*	18.0	-0.3
O=C(NCCCSc1ccccc1)c1cc(Br)ccc1O	8.8	12.3	-1.7	1.0	/
